Hit rate of the full screen: of about 69,000 compounds, about 8,600 (12%) showed an effect of 50% or more. The sample holds strong results, similar compounds and a random draw of the others, so the mix is not that of the screen.

The subject of the assay is Plasmodium berghei. The assay can be described thus: Screen against P. berghei liver stage (PbLuc), transformed with Luciferase, at 10uM. It counts as functional, HepG2. Particulars: tested at 10 uM.
As to `CS(=O)(=O)c1cccc(C(N)c2ccc(F)cc2)c1` (stereo not given), the INHIBITION is given as -9.76%.
To `COc1ccc(CCCN2C(=O)O[C@@H]3CN(C4CCOCC4)C[C@@H]32)cc1` belongs 34.9%; to `COc1ccccc1C1=NOC(CC2(C(=O)O)CCOCC2)C1` (stereo not given), 29.2%.
To `Cc1ncc(-c2ccncc2)c(C2CCN(C(=O)c3ccno3)CC2)n1` belongs 24.05%.
To `CCc1nccn1C1CCCN(C(=O)c2ccc3c(c2)OCO3)C1` (stereo not given) belongs 34.9%; to `COc1ccc(Cl)cc1S(=O)(=O)N1C[C@H]2CC[C@@H](C1)N(C)C2=O`, 48.9%.
`COc1ccc(OCc2nc(C(=O)N3CC[C@H](O)[C@@H](O)C3)co2)cc1`: the INHIBITION is -38.2%.
To `COCCNC(=O)c1ccc2c(=O)n3c(nc2c1)CCCCCC3` belongs 55.4%; to `CC(=O)NC1CCCN(Cc2csc(-c3ncccn3)n2)C1` (stereo not given), 35.4%; to `Cc1cc(=O)n(C)cc1NC(=O)Cc1cccc(F)c1`, 25.1%.
Regarding `Cc1nc([C@H]2C[C@@H]3CCN(Cc4ccc5c(c4)OCO5)C[C@H]3O2)no1`, the INHIBITION was 59.3%.
To `CC(NC1CCN(CCS(C)(=O)=O)CC1)c1cnn(C(C)C)c1` (stereo not given) belongs -5.22%; to `Cc1nn(C)cc1-c1nn2c(C(F)(F)F)nnc2s1`, -15.2%.
Regarding `O=C1Nc2ccccc2CC12CCCN2Cc1ccc(F)cc1` (stereo not given), the INHIBITION came out at -38.7%.
Next, `CCC(CN1CCN(C)CC1)NC(=O)C1(c2cccc(F)c2)CC1` (stereo not given): 37.5%.
To `Cc1ccc(-c2nc(CN3CCn4c(nnc4C4CC4)C3)no2)cc1` belongs 24.7%; to `O=C(c1cccnc1)N1CCN(c2ccc(-n3cccc3)nn2)CC1`, 0.647%; to `Cc1cnc2n(c1=O)CC(C(=O)NCc1ccccc1Cl)CS2` (stereo not given), 65.9%.
Next, `Cc1[nH]nc(-c2ccc(F)cc2)c1CC(=O)NCC1CCOCC1`: 9.55%; `O=S1(=O)c2cnccc2OC(COc2ccccc2)CN1CC1CC1` (stereo not given): 22.2%.
Take `CCn1cc(NC(=O)CCc2ccc3c(c2)OCCCO3)cn1`: the INHIBITION was found to be 55.5%.
As for `CC(NC(=O)N1CCS(=O)(=O)CC1)c1c(F)cccc1Cl` (stereo not given), the INHIBITION worked out at -5.275%.
To `CN(C)C(=O)N1CCC(c2nc3ccc(N4CCCC4)cn3n2)CC1` belongs 47.9%; to `O=C(CCc1ccc(Cl)s1)N1CCCC(N2CCNC2=O)C1` (stereo not given), 30%; to `CN(Cc1csc(-c2ccccc2)n1)Cc1ncccc1C(=O)O`, 25.5%.
To `COc1ccc(-n2cnnc2SCC(=O)N(C)C(C)C)cn1` belongs 59.4%.
To `NC1CCc2nc(-c3cccnc3)nc(Nc3ccc(F)cc3)c2C1` (stereo not given) belongs 63.85%; to `N#CC1COCCN1C(=O)c1ccc2[nH]cnc2c1` (stereo not given), -13.9%; to `CC(C)[C@H](N)C(=O)N1CCCC(C2=Nc3ccccc3S(=O)(=O)N2)C1` (stereo not given in full), 26.4%.
For `c1ccc(OCCSC2=NCCN2)cc1`, the INHIBITION is 35%.
Next, `CC(C)c1ccc(N2CCc3onc(-c4ccc(F)c(F)c4)c3C2)nn1`: 40.3%; `Cc1cnn(CC2CN(CC(=O)Nc3c(C)nn(C)c3C)CCO2)c1` (stereo not given): 26.4%.
As for `c1csc(N2[C@H](Cn3cncn3)C[C@@H]3CNCC[C@@H]32)n1`, the INHIBITION worked out at -86.4%.
Next, `COCCNC(=O)[C@H]1CO[C@H]2CCN(Cc3cccs3)C[C@H]2C1`: 38.5%.
In the case of `Cc1cc(C)n(CC2CCCN2C(=O)Cc2c(C)nn(C)c2C)n1` (stereo not given), the INHIBITION is listed as -43.5%.
Next, `Cn1cccc1C(=O)N1CCn2nnc(COc3cccnc3)c2C1`: -6.21%; `O=C(NC1CCc2c(ccc(=O)n2CC2CC2)C1)c1cscn1` (stereo not given): 41.2%.
To `CC1CCN(CCNCc2cc(-c3ccccc3)cn3nnnc23)CC1` belongs 23.2%.
To `CN(C)[C@@H]1CN(Cc2ccc(O)cc2)C[C@H]1c1cn(C)c2ccccc12` belongs 40.9%; to `O=c1[nH][nH]cc1-c1ccnc(NCCc2cccnc2)n1`, 59%.
For `Cc1noc(C)c1CN(C)C(=O)C1CCCc2ccccc21` (stereo not given), the INHIBITION is listed as 26.6%.
Next, `CC[C@@H]1N(Cc2ccsc2)CCC[C@]12CCC(=O)N2CCOC`: 52.4%.
To `Cn1ccnc1CN1CCN(Cc2ccccc2)[C@@H]2CS(=O)(=O)C[C@@H]21` belongs 46.7%; to `O=C1C(NS(=O)(=O)c2cccc(F)c2)CCN1Cc1ccccc1` (stereo not given), -5.25%; to `O=C([C@@H]1CSCN1)N1CC2(CCNCC2)c2cc(Cl)ccc21`, 38.5%.
Next, `CSCC(=O)NC1CC(=O)N(CCc2ccccc2)C1` (stereo not given): -17.6%; `CN(C)CCCN(C)c1nccc(N2CCN[C@H]3CS(=O)(=O)C[C@H]32)n1`: 59.3%; `COC(=O)N1CCC(c2nnc(Cn3ccnc3)n2C)CC1`: 1.48%.
For the compound `Nc1nc(Nc2ccccc2)cc(N2CCNCC2)n1`, the INHIBITION worked out at 12.5%.
To `COc1ccc(-c2noc(CN3CCCC3Cn3cccn3)n2)cc1` (stereo not given) belongs 29.7%; to `O=C(C1CCCO1)N1CCCn2c(nnc2Cn2ccnc2)C1` (stereo not given), -12.4%.
Next, `CCOc1cc(NC(=O)N2CCC3(CCOCC3)C2)ccc1C`: -38.1%; `COCCNc1nnc(-c2ccc(C)nc2)s1`: -74.5%; `Cc1ccc(C(=O)N2CCc3c(CN4CCCC4)nn(C)c3C2)cc1C`: 44.3%.
Next, `CCc1ncc2c(n1)CN(Cc1nc(-c3cccnc3)no1)CC2`: -10.6%; `Cc1nc(NCC(O)CN2CCCCCC2)c2c(C)nn(C)c2n1` (stereo not given): -30.3%; `CCOc1cc(CNC(C)c2sccc2C)ccn1` (stereo not given): 66.9%.
On to `Fc1ccc2[nH]c3c(c2c1)CCN1C(c2ccncc2)N2CCC31CC2` (stereo not given), for which the INHIBITION is reported as -62.4%.
Next, `CC(c1ccccc1)N1CCC(NC(=O)CCc2ccsc2)CC1` (stereo not given): 4.22%; `Cc1nc2n(n1)CC(Nc1nc(-c3ccccc3)no1)CC2` (stereo not given): -6.51%; `O=C(c1ccn(-c2ccccc2Cl)n1)N1CCCSCC1`: -15.3%.
To `COc1cc(C(=O)N(CCC#N)Cc2ccccn2)cc(OC)c1C` belongs 7.9%; to `COCCN1CCC2(CC1)CC(c1cccnc1)CO2` (stereo not given), 16.4%; to `O=C(c1cscn1)N1C[C@H]2CN(Cc3nccs3)C[C@H]2C1`, 62.5%.
To `O=C(Nc1ccc(F)cc1)N1C[C@@H]2C[C@H](C(=O)N3CCCC3)[C@H](C1)O2` belongs 7.67%; to `CN(C)C(=O)N1CCC(c2nc3ccc(-c4ccccc4)cn3n2)CC1`, 65.3%.
Turning to `COc1cccc2c1OCC(C(=O)NCCc1nnc(N)s1)C2` (stereo not given), the INHIBITION is 43.4%.
To `CCOC(=O)CNC(=O)NCc1cccn1Cc1ccccc1F` belongs 56.5%; to `Cc1cc(C(=O)N[C@H]2CN(CCO)C[C@@H]2C2CC2)sc1C`, 44%; to `CN(C)CCn1c2c(ccc1=O)CCN(C(=O)c1ccoc1)CC2`, -73.5%.
To `Cc1ccccc1C(=O)N1CC[C@@H](N(C)C)[C@@H]1Cc1cnn(C)c1` belongs 34.6%; to `C=C1C(C)(C)[C@@H]2CC[C@]1(C(=O)N1CCC(Cn3cc(CO)nn3)CC1)C2`, 45.6%.
To `O=C([C@H]1CCCO1)N1CCN(Cc2cccnc2)c2ncccc2C1` belongs 15.4%.
Take `CCOCCN1Cc2ncn(C)c2C(COCC2CCOCC2)C1` (stereo not given): the INHIBITION was 36.9%.
To `CC(C)n1ncc2c1NC(=O)CC2c1ccccc1Cl` (stereo not given) belongs 9.32%; to `O=C(NC1CC1)[C@H]1CC[C@@H]2[C@@H](CCN2c2ncc(F)cn2)O1`, 50.1%; to `Cc1nc(NC(=O)NC(CS(C)(=O)=O)c2ccccc2)sc1C` (stereo not given), 35.1%.
To `CC(C)N1c2sc(-c3ccccc3)nc2CC1C(=O)NC1CCCC1` (stereo not given) belongs 57.1%.
Consider `COc1ccc(OC)c(-c2nc(CN(C)Cc3noc(C)n3)c(C)o2)c1`, for which the INHIBITION came to 31.1%.
With `c1ccc(CN2CCCn3nnc(CNc4ncccn4)c3C2)nc1`, the INHIBITION amounted to -18.4%.
To `CC(NC(=O)CCCC(=O)c1cccs1)c1nnc2n1CCC2` (stereo not given) belongs 7.12%.
To `CC(C)N1CCC(N2CCN(C3CCCCC3)CC2CCO)CC1` (stereo not given) belongs 22%; to `Cc1nc(C2CCCN2Cc2cc(Cl)c3c(c2)OCCCO3)no1` (stereo not given), 52.2%.
Next, `CC(=O)N(Cc1noc(C)n1)C1CCN(Cc2ccc(C#N)cc2)C1` (stereo not given): 27.4%; `CC(C)[C@@H]1CN(Cc2cnc(C3CCCCC3)nc2)C[C@H]1C(=O)O`: 13.5%; `Cc1ccnn1CCC(=O)N1C[C@@H]2CC[C@H]1CN(CC(=O)N(C)C)C2`: 55.6%.
For `Cc1c(C(=O)N[C@H]2CN(CCS(C)(=O)=O)C[C@@H]2C2CC2)cnn1C`, the INHIBITION is reported as 29%.
Next, `Cc1nccnc1C1CCN(C2CCCC2O)CC1` (stereo not given): -59.6%; `Cc1nc(CN2CCCC(N(C)Cc3nccn3C)C2)no1` (stereo not given): 13.3%; `CCc1ncc(C(=O)c2ccc(OC)cc2)n1C`: 54.2%.
`NC(=O)C(NC1CCN(CC2CCCCC2)CC1)c1ccc(F)cc1` (stereo not given): the INHIBITION is given as -55.1%.
To `Cc1noc([C@@H]2C[C@H]3OCC[C@H]3N(S(=O)(=O)c3cccnc3)C2)n1` belongs 30.1%.
Regarding `CCC(CC)C(=O)NCCc1ccn(-c2ccccc2)n1`, the INHIBITION stood at 15.6%.
For `CCc1ncnc2c1CCN(CC(=O)N(C)C)CC2`, the INHIBITION was 30.3%.
Next, `CN1CCc2nc3cc(C(=O)NCc4cccs4)ccc3c(=O)n2CC1`: 21.1%.
For the compound `Cc1cccc(C(=O)N2CCCN(Cc3cnn(C)c3)CC2)n1`, the INHIBITION stood at 31.8%.
Next, `Cc1ncc2c(n1)C1(CCN(C(=O)C(C)C)CC1)OCC2`: 3.89%.
Next, `CNc1nc(C)c(C(=O)N2CCCCC2CN2CCCCCC2)s1` (stereo not given): 50%; `CCOC(=O)CNC(=O)Cn1c(-c2ccoc2)nc(C)c1C`: 8.52%; `Cc1ccc(S(=O)(=O)Nc2cnn(C3CCOCC3)c2)cc1C`: -52.5%.
`Cc1oncc1C(=O)NCc1cc(=O)n2c(n1)CN(CC1CC1)CCC2`: the INHIBITION is 36.4%.
Next, `CC1(C)CN=C(N2CCN(CC3CCOC3)CC2)S1` (stereo not given): 32%.
To `O=S(=O)(NCc1ccc(S(=O)(=O)N2CCCC2)s1)c1ccc(F)cc1Cl` belongs 18.3%; to `c1cnc(N2CCO[C@H]3CN(CC4CCOC4)C[C@H]32)cn1` (stereo not given in full), 44.8%.
To `CC(C)Nc1nc2c(c(NC3CC3)n1)CN(C(=O)c1ccnnc1)CC2` belongs 65.9%.
